HCV inh = qHTS Assay for Inhibitors of Hepatitis C Virus (HCV) | Huh7.5.1 HCVcc-Cre infection, luciferase reporter, 44 h | Potency, µM (highest dose often 41.8 µM), for inactives: at the top dose activity change, negative = inhibition, hits mostly inhibitors | actives 3.4% (n = 340,000); further: potency means the concentration at half of the fitted maximal effect
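Compounds are dispensed onto cells plated 4 h earlier at 1,000 per well, with HCVcc-Cre virus (about 0.5 moi) added next. Following 44 h of culture, luminescent signal is measured for 15 sec after 15 min with substrate at room temperature.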
Pf growth 48h = Primary qHTS for delayed death inhibitors of the malarial parasite plastid, 48 hour incubation; actives 5.9% (n = 310,000); P. falciparum luciferase growth in erythrocytes, 48 h; Potency, µM (series often up to 28.7 µM), inactives show at the top dose activity change, negative = inhibition, most hits filed as inhibitors; further: potency means the concentration at half of the fitted maximal effect
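Erythrocytes infected with P. falciparum carrying an integrated firefly luciferase reporter (2% hematocrit, 0.1% parasitemia final) were exposed to compounds in RPMI 1640 with 0.5% Albumax at 37 C, 5% CO2. Growth inhibition was scored as reduced luminescence.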
HCMV inh = qHTS Assay for inhibitors of the human cytomegalovirus (HCMV); actives 4.5% (n = 410,000); activity change, negative = inhibition, % at 57.5 µM; AID 1259415, 2018; HFF cells, HCMV-luciferase reporter, 72 h; hits give low values; in the data active means activity change below about -60%; inconclusive means no clear call, values can overlap the other calls; inactive means above about -39%
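After 16 h attachment at 37C, HFF cells received test compound and HCMV-luciferase (1 PFU/cell); reporter luminescence read 72 h later, data normalized against buffer-only and known inhibitor Salinomycin.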
Pf growth 96h = Primary qHTS for delayed death inhibitors of the malarial parasite plastid, 96 hour incubation; P. falciparum luciferase reporter growth, 96 h; actives 6.9% (n = 320,000); Potency, µM (top dose mostly 28.7 µM), inactives show top-dose activity change, negative = inhibition, usual class: inhibitors; further: potency means the concentration at half of the fitted maximal effect
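Plates of compound plus infected erythrocytes (2% hematocrit, 0.05% parasitemia final) incubate 96 hours, 37 C, 5% CO2. Detection reagent added; reduced luminescence from the parasites' luciferase reporter flags inhibition.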
* hit, by the source's call; ? = inconclusive; . = not tested or not shown; [ ] = dose if it differs, or a comment. Shown are actives, neighbours in structure and some others; about 13% of the full set was active somewhere. Unless noted, the call rests on the fitted dose curve; in most records, active means well fitted inhibition curve with a large enough effect; inconclusive means small, poorly fitted or top-dose-only effect, or another doubt; inactive means no such curve, though single readings can be large or run the other way. On the % scale 0 is the no-effect control and ±100 the full control effect.

SMILES	HCV inh	Pf growth 48h	HCMV inh	Pf growth 96h
N#C/C(=C\c1ccc(OCc2ccc(F)cc2)cc1)C(=O)Nc1cccc(C(=O)O)c1	33.6%	-2.7%	-75.3*	-0.8%
COc1ccc(CNC(=O)CSCc2cnn(-c3ccccc3)c2-n2cccc2)cc1	-9.2%	.	2.7	?
CCOC(=O)Nc1ccc2c(c1)N(C(=O)N(C)C)c1ccccc1CC2	-1.7%	?	57.3	-0.5%
CCOC(=O)/C(N=O)=C(\O)C1CCN(C(=O)OCC)CC1	0.4%	.	16.8	13.1µM*
COc1ccc(CN2C(=O)C(n3c(C)ccc3C)c3cc(OC(F)(F)F)ccc32)cc1 (configuration not stated)	.	.	-87.9*	.
COc1cccc(N/C(SCc2ccccc2C)=C(/C#N)C(=O)NCc2cccs2)c1	-24.5%	?	-80.3*	2.08µM*
COc1ccc([C@H]2/C=C\CN(C(=O)c3ccc(C)cc3)[C@@H](C)C(=O)N2Cc2ccc(F)cc2)cc1	?	.	-14.7	.
CCCN(CCC)C(=O)Cn1c(SCc2cccc(F)c2)nc2cccnc21	.	.	-21.8	.
COc1cccc(-n2c(-c3ccco3)nc3c(cnn3-c3ccccc3C)c2=O)c1	.	.	-32.7	.
Cc1ccc(C(=O)N2CCN(c3ccc(N4CCOCC4)nn3)CC2)cc1C	10.5%[8.37 µM]	-15.0%	-23.6	5.22µM*
CNC(=S)n1cnc(N)n1	5.2%	-6.9%	-64.7*	-13.3%
Cc1cc([N+](=O)[O-])ccc1NC(=O)c1sc2ncn(CC(=O)N3CCOCC3)c(=O)c2c1C	6.7%	?	-35.7	14.7µM*
C=CCc1cccc(/C=N/NC(=O)C(C)Nc2ccc(C)cc2)c1O (configuration not stated)	10µM*	?	-89.4*	11.7µM*
CC(=O)N1CCCc2cc(S(=O)(=O)N3CCC(C(=O)NCc4ccccc4Cl)CC3)ccc21	.	.	-20.1	.
Cc1ccc(C(CNS(=O)(=O)c2ccccc2)N2CCN(C)CC2)cc1 (configuration not stated)	-14.5%	?	-14.0	9.8%
COc1cc(C2C=C(C34CC5CC(CC(C5)C3)C4)NC(=S)N2)cc(OC)c1OC (configuration not stated)	-25.0%	.	-28.2	1.04µM*
CCOC(=O)[C@]12Cc3c(cc(OC)c(OC)c3OC)[C@H]1N(C)C(=O)c1cc(OC)ccc12	.	.	-100.9*	.
CC(C)(C)OC(=O)C1=CC[C@@H](c2ccc(Cl)c(Cl)c2)N(S(=O)(=O)c2ccc(F)cc2)[C@H]1c1cccc(F)c1	.	.	-64.0*	.
COc1ccc(NS(=O)(=O)c2ccc3oc(SC(C)C(N)=O)nc3c2)cc1 (configuration not stated)	10µM*	2.33µM*	.	4.65µM*
COc1ccc(Nc2cc(C(=O)NCCCN(C)C3CCCCC3)c3ccccc3n2)c(OC)c1	.	.	-31.8	.
CCOc1ccc(/C=C/C(=O)Oc2ccccc2)cc1	27.4%	?	17.9	?
Cc1cc([N+](=O)[O-])nn1CC(=O)N1CCc2ccccc2C1	4.7%	.	37.7	12.5%
Cc1ccc(CN2C(=O)C(CC(C)C)Nc3ncnc(N4CCN(c5ccccc5)CC4)c32)cc1 (configuration not stated)	?	.	24.5	.
CCCN(CC(=O)Nc1cccc(Br)c1)CC(=O)Nc1ccc(F)c(F)c1F	?	?	11.0	3.7µM*
CCOC(=O)c1cc(-c2ccccc2)n(CC(=O)NC2CCC(C)CC2)c1C (configuration not stated)	.	.	42.5	.
SMILES	HCV inh	Pf growth 48h	HCMV inh	Pf growth 96h
Cc1nnc(SC(C)C(=O)Nc2ncc(Cl)cc2Cl)n1Cc1ccccc1 (configuration not stated)	12.9%	?	-28.6	2.08µM*
Cc1cc(Br)ccc1OCCCCNCCO	10µM*	?	-13.5	10.4µM*
O=C(Nc1cccc(Cl)c1)c1ccc2nc(Cc3ccccc3)oc2c1	.	.	-36.9	.
COC(=O)c1ccc(CSc2ncnc3c2nnn3-c2ccc(OC)cc2)o1	3.5%	-0.4%	-27.4	9.28µM*
CC(C)(C)NC(=O)C(C1CC1)n1c(=O)c(-c2ccco2)nc2ccccc21 (configuration not stated)	.	.	31.5	.
COc1cccc(CNC(=O)c2ccc3oc(=O)n(Cc4ccccc4)c3c2)c1	.	.	-12.3	.
O=C(CCCN1C(=O)/C(=C/c2cccs2)SC1=S)Nc1ccccc1O	?	?	-91.3*	22.2%
COc1ccc(CC(=O)Nc2nc(-c3cccnc3)cs2)cc1	-27.5%	2.4%	-10.7	3.1%
Cc1cc(C2CCCCC2)n(O)c(=O)c1	?	0.738µM*	-77.8*	0.465µM*
COc1ccc(NC(=O)C(C)n2nc(C)c3c(C)n(-c4ccccc4)nc3c2=O)cc1Cl (configuration not stated)	.	.	-15.9	.
CCOC(=O)CCn1nnc(N)n1	1.7%	4.5%	0.0	10.4µM*
CCOc1ccc(NC(=O)c2cnn(-c3ccc(C)c(C)c3)c2C2CCN(C(=O)OC(C)(C)C)CC2)cc1	.	.	2.4	.
Oc1ccccc1C1=Nc2ncnn2C(c2ccc(F)cc2)C1 (configuration not stated)	-14.3%	32.5%	77.3	11.7µM*
CCc1ccc(N2CCn3c2nc2c3c(=O)n(C/C=C/c3ccccc3)c(=O)n2C)cc1	.	.	12.8	.
Cc1cccc2c1NC(=O)/C2=C\C(=O)c1cccs1	29.7%	.	-10.5	-24.8%
CCN(Cc1ccccc1)C(=O)c1c(C)oc2ncn(C)c(=O)c12	.	.	-4.0	.
COc1ccc(CCNc2ncnc3c2nnn3C)cc1	.	.	-31.7	.
O=c1[nH]c2cc3c(cc2cc1CN(CCO)S(=O)(=O)c1ccccc1Cl)OCCO3	-1.9%	.	27.8	0.657µM*
O=C(CSc1nc(C2CC2)nc2ccccc12)Nc1ccccc1	?	-14.8%	-35.7	-16.6%
Cc1cccc(C(=O)O[C@H]2[C@H](Cc3ccccc3)NS(=O)(=O)[C@H]3CC4C=C[C@]23O4)c1	16.6%	.	13.6	.
Clc1cccc(C2Nc3cccc4cccc(c34)N2)c1	17.5%	7.38µM*	43.3	62.7%
C/C=C(\C)C(=O)OC1c2c(ccc3ccc(=O)oc23)OC(C)(C)C1OC(C)=O (configuration not stated)	-9.3%	8.28µM*	-32.2	?
Nc1ccc(-n2nc3ccccc3n2)cc1	-12.3%	.	70.3	.
C#CCOCCOCCOCCNc1nc(N2CCN(C(=O)CCCCCCCCCCNC(=O)[C@H](CCCCN)n3cc(C)nn3)CC2)nc(N2CCN(C(=O)CCCCCCCCCCNC(=O)[C@H](CCCN=C(N)N)n3cc(C[C@@H](C)CC)nn3)CC2)n1	?	1.85µM*	.	1.47µM*
Cn1cc([C@]2(O)C(=O)Nc3ccc(Br)cc32)c2ccccc21	.	.	-2.3	.
Cc1ccc(OCc2nc(-c3ccccn3)no2)cc1	27.7%	.	4.4	267.3%
CCCN(CCC)C(=O)Cc1coc2ccc3ccccc3c12	-19.3%	11.7µM*	-20.5	.
O=C([O-])c1cc(-c2ccccc2)cc(-c2ccccc2)[n+]1CCc1ccc(Cl)cc1	1.1%	.	-79.5*	.
COc1ccc(-c2cc(-c3ccc(F)cc3)nc3c2COc2ccc(F)cc2-3)cc1	.	.	32.8	.
Cc1cccc(NC(=O)c2nc(S(C)(=O)=O)ncc2Cl)c1	.	.	-107.8*	.

Screens deposited in PubChem by National Center for Advancing Translational Sciences (NCATS).
